We go through 11 compounds from PubChem BioAssay (NCATS).

Molecules are shown by their SMILES. Inconclusive results are not listed. The source made the active and inactive calls. Calls follow the shape of the dose curve; as a rule, active = well fitted cell-killing curve with a large enough effect; inconclusive = small, poorly fitted or top-dose-only effect, or effect the other way; inactive = no such curve, though single readings can be large or run the other way.
Potency is read from the fitted curve at half-maximal effect.

The assay in a line: Viability qHTS for spleen associated tyrosine kinase inhibitor (SYKi) naive MV4-11 cells (AID 1963823). Also: nearly all actives have a fitted effect of over 40% in size. As to conditions: MV4-11 AML viability, CellTiter-Glo luminescence, 72 h; series mostly up to 45 µM; viability (% of control): at the top concentration. A digest of the protocol:
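qHTS, SYK inhibitor-naive MV4-11; 500 cells/well; 72 hr compound exposure, 37 C; CellTiter-Glo added, 10 min RT; luminescence read.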
In general terms: In qHTS, concentration-response curves come from the screen itself.
Consider `CC(C)=CCC[C@](C)(O)[C@H]1CC[C@]2(C)[C@@H]1[C@H](O)CC1[C@@]3(C)CC[C@H](O)C(C)(C)C3[C@@H](O[C@@H]3O[C@H](CO)[C@@H](O)[C@H](O)[C@H]3O[C@@H]3OC[C@@H](O)[C@H](O)[C@H]3O)C[C@]12C` (stereo partly specified), for which the “viability (% of control)” value was 79.9% [at 17.3 µM] (inactive). On the same count and under the same terms, the same measure for `CC1=C2C(=O)C=C(CO)C2[C@H]2OC(=O)[C@H](C)[C@@H]2[C@@H](OC(=O)Cc2ccc(O)cc2)C1` (stereo partly specified): 74.2% [at 17.3 µM] (inactive); for `C=C1C[C@]23C[C@H]1CC[C@H]2[C@@]12CC[C@H](O)[C@@](C)(C(=O)O1)[C@H]2[C@@H]3C(=O)O`: 86.6% (inactive).

Consider `COc1cc(C(C)=O)c(OC)c2c1OC(C)(C)C=C2`, for which the “viability (% of control)” value is 78.3% (inactive). On to `Cc1ccc(-c2ncccn2)c(C(=O)N2C[C@H](COc3ccc(F)cn3)CC[C@H]2C)c1`, for which the “viability (% of control)” value was 42.1% (inactive). As for `C=CC1(C)C=C2CC[C@H]3[C@@](C)(C(=O)O)CCC[C@]3(C)C2CC1` (stereo partly specified), the Potency was 1610 nM (active). On to `CCC(CC)C(=O)Nc1sc2c(c1C#N)CCC(C(C)(C)CC)C2` (stereo unspecified), for which the Potency was 2060 nM (active). In the case of `CCC(C)C1NC(=O)C2CCCN2C(=O)C(NC(C)=O)C(C)OC(=O)C(Cc2ccc(OC)cc2)N(C)C(=O)C2CCCN2C(=O)C(C(C)C)NC1=O` (stereo unspecified), the “viability (% of control)” value was 64.1% [at 17.3 µM] (inactive). Take `CSc1nc(N)cc(Oc2ccc(-c3nc(Nc4cccc(C(F)(F)F)c4)n[nH]3)cc2)n1`: the Potency is 1160 nM (active). As to `C[C@]1(O)CC[C@@H]2C(C(=O)O)=CO[C@@H](O[C@@H]3O[C@H](CO)[C@@H](O)[C@H](O)[C@H]3O)[C@@H]21`, the “viability (% of control)” value is 74.1% (inactive). Still for that read-out and setting: the same measure for `C=C1C2CCC3CC2(CC(O)C2(O)C1CC(OC1OC(CO)C(O)C(O)C1O)C2(C)C)CC3(C)O` (stereo unspecified): 81.4% [at 17.3 µM] (inactive).
